{"source": "PubChem BioAssay (NCATS)", "experiment": "qHTS for Inhibitors of the Aldehyde Dehydrogenase Family (ALDH1A2, ALDH1A3, ALDH2, ALDH3A1) (AID 2061307); note: nearly all actives have a fitted effect of over 50% in size; for potency: test system not described further here", "conditions": "ALDH inhibition qHTS; series mostly up to 50.3 µM", "note": "Inconclusive results are not listed. A call without a number means that no potency is given here. The source made the active and inactive calls. Calls come from the whole dose curve; as a rule, active = well fitted inhibition curve with a large enough effect; inconclusive = small, poorly fitted or top-dose-only effect; inactive = no such curve, though single readings can be large or run the other way. Potency is the fitted concentration of half-maximal effect."}
{"smiles": "O=C(Nc1ccccc1C(=O)Nc1cccc(C(F)(F)F)c1)c1ccc(Cl)cc1", "values": [{"measurement": "Potency", "value": "inactive"}]}
{"smiles": "O=C(Cn1nc2c(cc1=O)CCCC2)Nc1nc(-c2ccc3c(c2)OCO3)cs1", "values": [{"measurement": "Potency", "value": "inactive"}]}
{"smiles": "CCOc1ccccc1-n1c(CN2CCN(C(=O)c3ccco3)CC2)nc2cc(OC)c(OC)cc2c1=O", "values": [{"measurement": "Potency", "value": "inactive"}]}
{"smiles": "CNc1nc2c(s1)C(c1ccccc1Cl)CC(=O)N2", "note": "(stereo not drawn)", "values": [{"measurement": "Potency", "value": "11.3 µM (active)"}]}
{"smiles": "COC(=O)c1ccc(CN2CCC(N(CCc3ccccc3)Cc3ccccc3)CC2)cc1", "values": [{"measurement": "Potency", "value": "inactive"}]}
{"smiles": "NCC(=O)Nc1cccc(-c2nn3c(=O)cc(N4CCNCC4)nc3s2)c1", "values": [{"measurement": "Potency", "value": "inactive"}]}
{"smiles": "COCCCNC(=O)c1cc2cc(S(=O)(=O)N(C)C)ccc2n1C", "values": [{"measurement": "Potency", "value": "inactive"}]}
{"smiles": "COc1ccc(-n2ncc3c2CCCC3NC(=O)c2cccc(OC(F)(F)F)c2)cc1", "note": "(stereo not drawn)", "values": [{"measurement": "Potency", "value": "12.6 µM (active)"}]}
{"smiles": "Brc1ccc(CN2CCC(N(CCc3ccccc3)Cc3ccccc3)CC2)cc1", "values": [{"measurement": "Potency", "value": "inactive"}]}
{"smiles": "COc1cc(NC(=S)N=Nc2c(O)[nH]c3ccccc23)cc(OC)c1OC", "values": [{"measurement": "Potency", "value": "inactive"}]}
{"smiles": "Cc1occc1C(=O)N1CCc2cc(-c3nc(NC(=O)Cc4ccc5c(c4)OCO5)sc3C)ccc21", "values": [{"measurement": "Potency", "value": "7.08 µM (active)"}]}
{"smiles": "O=C(Nc1cccc(-c2ccc(N3CCOCC3)nn2)c1)Nc1ccccc1C(F)(F)F", "values": [{"measurement": "Potency", "value": "inactive"}]}
{"smiles": "COc1ccc(CCNC(=O)c2ccc3nnc(-c4ccc([S+](C)(=O)[O-])cc4)n3c2)cc1", "values": [{"measurement": "Potency", "value": "inactive"}]}
{"smiles": "Cc1ccc(C)n1-c1ccccc1C(=O)O", "values": [{"measurement": "Potency", "value": "inactive"}]}
{"smiles": "O=C(c1cnc(N2CCCCC2)c2ccccc12)N1CCN(c2ccc(Cl)cc2)CC1", "values": [{"measurement": "Potency", "value": "inactive"}]}
{"smiles": "Cc1ccc2nc(Nc3ccc(C(=O)O)cc3)[nH]c2c1", "values": [{"measurement": "Potency", "value": "12 µM (active)"}]}
{"smiles": "CC1(C)c2nc(-c3ccc(F)cc3)c(Nc3ccc(F)cc3)n2CCN1C(=O)CN", "values": [{"measurement": "Potency", "value": "inactive"}]}
{"smiles": "CC(C)c1ccc(-c2cc(-c3nn(-c4nc(C(=O)O)cs4)c(CC4CC4)c3Cc3ccc(S(N)(=O)=O)cc3)ccc2F)cc1", "values": [{"measurement": "Potency", "value": "1.12 µM (active)"}]}
{"smiles": "Cc1noc(C)c1-c1cncc(C(=O)NCc2cccnc2)c1", "values": [{"measurement": "Potency", "value": "inactive"}]}
{"smiles": "CN(C)c1ccc(NC(=O)c2cn(-c3ccccc3)nn2)cn1", "values": [{"measurement": "Potency", "value": "inactive"}]}
{"smiles": "O=C1CCc2ccc(NC(=O)c3ccn(-c4ccccc4F)n3)cc2N1", "values": [{"measurement": "Potency", "value": "inactive"}]}
{"smiles": "Ic1ccc(CN2CCC(N(CCc3ccccc3)Cc3ccccc3)CC2)cc1", "values": [{"measurement": "Potency", "value": "inactive"}]}
{"smiles": "CCn1c(C(=O)NCCc2ccc(OC)cc2)cc2sccc21", "values": [{"measurement": "Potency", "value": "2.01 µM (active)"}]}
{"smiles": "c1ccc(CCN(Cc2ccccc2)C2CCN(Cc3ccc4c(c3)OCCO4)CC2)cc1", "values": [{"measurement": "Potency", "value": "inactive"}]}
{"smiles": "COc1ccc(NC(=O)c2ccc3ccccc3n2)cc1S(N)(=O)=O", "values": [{"measurement": "Potency", "value": "inactive"}]}
{"smiles": "OC[C@H]1O[C@@H](OCc2ccccc2)[C@H](O)[C@@H](O)[C@H]1O", "values": [{"measurement": "Potency", "value": "inactive"}]}
{"smiles": "N[C@H](CCC(=O)Nc1cccc(-c2nn3c(=O)cc(N4CCNCC4)nc3s2)c1)C(=O)O", "values": [{"measurement": "Potency", "value": "inactive"}]}
{"smiles": "N#Cc1ccc(CN2CCC(N(CCc3ccccc3)Cc3ccccc3)CC2)cc1", "values": [{"measurement": "Potency", "value": "inactive"}]}
{"smiles": "COc1ccc(C2Nc3c(OC)ccc(OC)c3C(=O)N2Cc2ccccc2)cc1COc1ccc(NC(C)=O)cc1", "note": "(stereo not drawn)", "values": [{"measurement": "Potency", "value": "2.83 µM (active)"}]}
{"smiles": "Cc1ncccc1NC(=O)c1cccs1", "values": [{"measurement": "Potency", "value": "inactive"}]}
{"smiles": "Cc1c(P(=S)(c2ccccc2)c2ccccc2)[n+]2ccccc2n1C/C=C/c1ccc2ccccc2c1", "values": [{"measurement": "Potency", "value": "3.55 µM (active)"}]}
{"smiles": "Cc1c2c(=O)n(-c3ccccc3)[nH]c2cc(=O)n1CCCN1CCOCC1", "values": [{"measurement": "Potency", "value": "inactive"}]}
{"smiles": "O=C(O)c1cccc(S(=O)(=O)N2CCC(n3nnc4cc(C(F)(F)F)ccc43)CC2)c1", "values": [{"measurement": "Potency", "value": "inactive"}]}
{"smiles": "COc1ccccc1-c1noc(CNc2cccc(C#N)c2)n1", "values": [{"measurement": "Potency", "value": "inactive"}]}
{"smiles": "Cc1nn(CC(=O)N2CCN(c3cccc(C(F)(F)F)c3)CC2)c(=O)c2cc3sccc3n12", "values": [{"measurement": "Potency", "value": "inactive"}]}
{"smiles": "CC(=O)Nc1ccc(NC(=O)c2cc(=O)c3ccccc3o2)cc1", "values": [{"measurement": "Potency", "value": "inactive"}]}
{"smiles": "O=C(Cn1c2ncccc2c(=O)n1-c1ccccc1)Nc1ccc(Cl)cc1C(F)(F)F", "values": [{"measurement": "Potency", "value": "inactive"}]}
{"smiles": "CCN(CC)S(=O)(=O)c1ccc(NC(=O)c2ccc(CN3CCc4ccccc4C3)cc2)cc1", "values": [{"measurement": "Potency", "value": "inactive"}]}
{"smiles": "O=C(Nc1cccc(C(F)(F)F)c1)c1ccccc1NCc1cccc(C(F)(F)F)c1", "values": [{"measurement": "Potency", "value": "inactive"}]}
{"smiles": "CCOC(=O)c1c(C)n(-c2ccc(OC)cc2)c2ccc(O)cc12", "values": [{"measurement": "Potency", "value": "inactive"}]}
{"smiles": "O=C(c1ccc(F)cc1)c1no[n+]([O-])c1C(=O)c1ccc(F)cc1", "values": [{"measurement": "Potency", "value": "12.7 µM (active)"}]}
{"smiles": "Cn1nnnc1Sc1ncnc2n[nH]c(-c3ccccc3)c12", "values": [{"measurement": "Potency", "value": "inactive"}]}
{"smiles": "NS(=O)(=O)c1ccc(Cc2cn(-c3nc(C(=O)O)cs3)c3ccccc23)cc1", "values": [{"measurement": "Potency", "value": "inactive"}]}
